From PubChem BioAssay (NCI)
Compounds without any hit were thinned out: in the full panel of roughly 83,000, 20% have a hit.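 Cells were grown in 96-well plates and exposed to the test compound at a single concentration for 48 hours; results are reported as percent growth, with values below 10 considered active.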 Calls of active or inactive are those of the source.

How the values were obtained:
Experiment in all cases: NCI-60 one-dose screen, 48 h (100 = growth as untreated, 0 = no growth, -100 = all killed)
[1] = system: SK-MEL-2 melanoma; details: 10 µM unless noted
[2] = system: SN12C renal; details: 10 µM unless noted
[3] = system: UO-31 renal; details: 10 µM unless noted
[4] = system: ACHN renal; details: 10 µM unless noted
[5] = system: A498 renal; details: 10 µM unless noted
[6] = system: CCRF-CEM leukemia; details: 10 µM unless noted
[7] = system: MOLT-4 leukemia; details: 10 µM unless noted
[8] = system: SR leukemia; details: 10 µM unless noted
[9] = system: RPMI-8226 leukemia; details: 10 µM
[10] = system: OVCAR-8 ovarian; details: 10 µM unless noted
[11] = system: OVCAR-5 ovarian; details: 10 µM unless noted
[12] = system: OVCAR-4 ovarian; details: 10 µM unless noted
[13] = system: SK-OV-3 ovarian; details: 10 µM
[14] = system: IGROV1 ovarian; details: 10 µM unless noted
[15] = system: OVCAR-3 ovarian; details: 10 µM unless noted
[16] = system: HS 578T breast; details: 10 µM unless noted
[17] = system: NCI/ADR-RES ovarian; details: 10 µM unless noted
[18] = system: CAKI-1 renal; details: 10 µM unless noted
[19] = system: EKVX NSCLC; details: 10 µM unless noted
[20] = system: TK-10 renal; details: 10 µM unless noted

Measured: growth

NC(=O)c1cc(Cl)ccc1NC(=O)COc1ccccc1
inactive: [1] 49.7% | [2] 64.3% | [3] 58.3% | [4] 58.4% | [5] 83.5% | [6] 23.2% | [7] 34.7% | [8] 23% | [9] 44.5% | [10] 60.1% | [11] 80.5% | [12] 101% | [13] 62.8% | [14] 54.5% | [15] 27.2% | [16] 54.7% | [17] 31.4%

O=c1nc(NO)[nH]c(=O)n1Cc1ccc(F)cc1
inactive: [2] 107% | [3] 84.2% | [4] 101% | [18] 111% | [5] 128% | [6] 105% | [7] 103% | [8] 103% | [9] 105% | [10] 109% | [11] 104% | [12] 91.5% | [13] 105% | [14] 97.3% | [16] 112% | [17] 107%

Cc1ccc2nc(NC(=O)CSC(=S)N3CCN(Cc4ccccc4)CC3)sc2c1
active: [2] -1% | [3] -43.4% | [20] -36.4% | [4] -2.52% | [18] -20.8% | [5] -3.21% | [7] 6.71% | [9] 8.2% | [10] 0.825% | [11] -36.3% | [13] -44.7% | [14] -39.8% | [15] -90.4% | [16] -0.695%
inactive: [19] 72.5% | [8] 11.1% | [12] 12.6% | [17] 22.6%

CCOC(=O)C1=C(C)N2C(=NC3=C(CCCC/C3=C\c3cc(OC)c(OC)c(OC)c3)C2c2cc(OC)c(OC)c(OC)c2)S1 (stereo not drawn)
inactive: [2] 75.2% | [3] 54.3% | [4] 69.6% | [18] 65.6% | [5] 52% | [6] 70.9% | [7] 45.3% | [8] 47.4% | [9] 32.7% | [10] 63.6% | [11] 85.6% | [12] 69.3% | [13] 77.8% | [14] 71.6% | [15] 64.5% | [16] 96.1% | [17] 62.1%

O=c1[nH]c(-c2ccncc2)nc2sc3c(c12)CCCCCC3
active: [12] 1.18%
inactive: [2] 77.9% | [3] 70.5% | [4] 49.9% | [18] 67.8% | [5] 70.1% | [6] 98.1% | [7] 92.1% | [8] 40% | [9] 91% | [10] 69.2% | [11] 80% | [13] 31.5% | [14] 69.5% | [15] 74.1% | [16] 85.9% | [17] 55%

CNc1ccc(Br)cc1-c1n[nH]c(=O)[nH]c1=O
inactive: [2] 108% | [3] 71.3% | [4] 94.6% | [18] 76% | [5] 89.7% | [6] 102% | [7] 99.5% | [9] 104% | [10] 100% | [11] 98.3% | [12] 90.9% | [13] 102% | [14] 106% | [15] 116% | [16] 84.1% | [17] 105%

COC(=O)/C=C1/CCC2C3CCC4=CC(=O)C(Br)CC4(C)C3C(=O)CC12C (stereo not drawn)
active: [6] 5.9%
inactive: [19] 98% | [2] 82.9% | [3] 81.1% | [4] 72.5% | [18] 73.9% | [5] 117% | [7] 52.3% | [8] 33% | [9] 61.1% | [10] 63.1% | [11] 112% | [12] 67.8% | [13] 103% | [14] 25.1% | [16] 86.7% | [17] 81.7%

N#Cc1ccc(C(F)(F)F)nc1N1CCC(C(=O)Nc2ccc(Cl)cc2)CC1
inactive: [2] 80.3% | [3] 74% | [4] 68.7% | [18] 73.1% | [5] 64.2% | [6] 82.5% | [7] 41% | [8] 48.3% | [9] 74.1% | [10] 75.8% | [11] 76.9% | [12] 69.1% | [13] 82.5% | [14] 102% | [15] 99.4% | [16] 105% | [17] 72.1%

CC(=O)OC[C@H](O)[C@@]1(O)CC[C@H]2[C@@H]3CCC4=CC(=O)CC[C@]4(C)[C@H]3[C@@H](O)C[C@@]21C
inactive: [19] 87.3% | [2] 85.9% | [3] 78% | [20] 112% | [4] 111% | [18] 85.5% | [5] 112% | [6] 89.4% | [8] 99.9% | [9] 89.8% | [10] 98.5% | [11] 96.6% | [12] 105% | [13] 90.8% | [14] 111% | [15] 108% | [16] 114% | [17] 102%

CC[Si](CC)(CC)OC1[C@@H](O[Si](CC)(CC)CC)[C@@H](CNC(=O)NC)O[C@H]1n1cnc2c(NC(=O)Nc3ccccc3)ncnc21 (stereo partly drawn)
active: [9] 3.35%
inactive: [2] 93.6% | [3] 40.1% | [4] 88.4% | [18] 69% | [5] 38.6% | [6] 38.5% | [8] 14.8% | [10] 92.7% | [11] 93.6% | [12] 94.4% | [13] 98.2% | [14] 73.6% | [15] 66.6% | [16] 69.9% | [17] 91.8%

CC(=O)c1cc(C)c(OC(=O)c2ccccc2)c(C)c1
inactive: [19] 96.5% | [2] 102% | [3] 84.3% | [4] 103% | [18] 79.3% | [5] 105% | [6] 85.4% | [7] 93.3% | [8] 82.8% | [9] 80.4% | [10] 103% | [11] 106% | [12] 91.6% | [13] 103% | [14] 123% | [15] 106% | [16] 100% | [17] 97.9%

O=C1NC(=O)C(CSc2ccccc2)(c2ccccc2)N1 (stereo not drawn)
inactive: [19] 110% | [2] 103% | [3] 88.9% | [4] 101% | [18] 87.7% | [5] 122% | [6] 97.1% | [8] 89.9% | [9] 100% | [10] 99.3% | [11] 107% | [12] 111% | [13] 101% | [14] 80.4% | [15] 124% | [16] 106% | [17] 99.9%

O=C(O)C[C@H](O)C[C@H](O)/C=C/c1c(C2CC2)nc2ccccc2c1-c1ccc(F)cc1
active: [5] -28.9%
inactive: [19] 93.6% | [2] 30.3% | [3] 73.3% | [20] 111% | [4] 39.7% | [18] 26.1% | [8] 12.1% | [10] 61.5% | [11] 79% | [12] 111% | [13] 93.7% | [14] 53.4% | [15] 103% | [16] 70.1% | [17] 37.2%

Cc1ccc(S(=O)(=O)N2CCc3ccc(O)c4c3C2Cc2ccc3c(c2-4)OCO3)cc1 (stereo not drawn)
inactive: [19] 49.3% | [2] 39.5% | [20] 32.6% | [4] 44.9% | [18] 32% | [5] 35.6% | [7] 10.9% | [8] 14.8% | [9] 27.4% | [10] 31.1% | [11] 45.8% | [12] 45.6% | [14] 41.6% | [16] 47.5%
active: [6] -11.9% | [13] 7.28% | [15] -47.7% | [17] 9.54%

O=c1nc(NO)[nH]c(=O)n1Cc1ccccc1
inactive: [2] 113% | [3] 90.3% | [4] 101% | [18] 93.1% | [5] 100% | [6] 108% | [7] 109% | [9] 104% | [10] 104% | [11] 101% | [12] 97% | [13] 99.3% | [14] 106% | [15] 120% | [16] 100% | [17] 105%

CN1CCN(c2nc(-c3ccncc3)nc3sc4c(c23)CCCCCC4)CC1
active: [16] 5.17%
inactive: [2] 67.8% | [3] 33.7% | [4] 68.3% | [18] 46.7% | [5] 31.7% | [6] 79.5% | [7] 50.9% | [8] 32.5% | [9] 69% | [10] 82.9% | [11] 81.3% | [12] 71.7% | [13] 72.9% | [14] 76.2% | [15] 93.5% | [17] 64.9%

CC(C)(C)[Si](C)(C)OC1[C@@H](O[Si](C)(C)C(C)(C)C)[C@@H](CNC(=O)NC(=O)C(F)(F)F)O[C@H]1n1cnc2c(NC(=O)Nc3ccccc3)ncnc21 (stereo partly drawn)
inactive: [2] 81.1% | [4] 76.2% | [18] 16.6% | [5] 96.9% | [10] 82% | [11] 88.8% | [12] 78.4% | [13] 89.7% | [14] 71.2% | [16] 49.5% | [17] 85.5%
active: [3] -24.2% | [7] -41.7% | [8] -41.9% | [9] 4.89% | [15] -54.1%

O=c1[nH]c(-c2ccccn2)nc2sc3c(c12)CCCCCC3
inactive: [2] 50.5% | [3] 31.8% | [4] 37.5% | [18] 28.1% | [5] 36.7% | [6] 32.6% | [7] 18.8% | [8] 22.1% | [9] 39.4% | [10] 29.9% | [11] 58.6% | [12] 28% | [13] 45.2% | [14] 42.4% | [16] 69.9% | [17] 24.6%
